The results in this text go back to PubChem BioAssay (NCI).

About 83,000 compounds went through this panel and 20% of them were active in at least one assay; those are over-represented in the sample as a whole.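 Note: values are percent growth. 100 is the growth of untreated cells, values between 100 and 0 indicate rising inhibition; between -100 and 0 indicates cell death.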 A number with no mark means an inactive call. Active and inactive are the calls of the source. Rule for the calls: active = growth percent below 10; inactive = the rest.

Among the test systems are K-562 leukemia; MALME-3M melanoma; MDA-MB-231 breast; RXF 393 renal; SF-268 CNS; SF-295 CNS; SF-539 CNS; UACC-257 melanoma; M14 melanoma; HCT-15 colon; HT29 colon; SNB-75 CNS; SNB-19 CNS; U251 CNS; PC-3 prostate; SK-MEL-5 melanoma; UACC-62 melanoma; SK-MEL-28 melanoma; SK-MEL-2 melanoma.
Test in all cases: NCI-60 one-dose screen, 48 h (100 = growth as untreated, 0 = no growth, -100 = all killed)
Holding throughout (conditions): 10 µM unless noted

Regarding `COc1cccc(OC)c1-c1nnn(C)c1C(=S)N1CCN(c2ccc([N+](=O)[O-])cc2Cl)CC1`, the growth in the assay on K-562 leukemia was 91.5%; with MALME-3M melanoma it was 89.2%; with MDA-MB-231 breast, 90.5%; in the assay on RXF 393 renal, 82.4%; in the assay with SF-268 CNS it was 98.9%; in the assay with SF-295 CNS, 89.9%. Also, the growth with SF-539 CNS is 95.8%; in the assay with UACC-257 melanoma, 108%; in the assay with M14 melanoma, 97%; in the assay on HCT-15 colon it was 89.6%; with HT29 colon, 104%; in the assay with SNB-75 CNS, 92.2%. Also, the growth in the assay with SNB-19 CNS is 92.7%; with U251 CNS it was 97.9%; in the assay with PC-3 prostate, 54%; in the assay with SK-MEL-5 melanoma, 90.1%; in the assay on UACC-62 melanoma it was 69.1%; in the assay on SK-MEL-28 melanoma, 98.3%. In addition, the growth with SK-MEL-2 melanoma was 110%.
For `NS(=O)(=O)c1ccc(Nc2nc(Nc3ccccc3)nc(-n3nc(-c4ccccc4)cc3-c3ccccc3)n2)cc1`, the growth in the assay with K-562 leukemia was 11.5%; with MALME-3M melanoma it was 60%; in the assay on MDA-MB-231 breast, 37%; in the assay with RXF 393 renal it was 22.8%; in the assay on SF-268 CNS it was 37.8%; in the assay with SF-295 CNS, 34.3%. For the same compound, the growth with SF-539 CNS is 37.2%; in the assay with UACC-257 melanoma, 59.6%; with M14 melanoma it was 26.5%; in the assay on HCT-15 colon it was 18.3%; in the assay with HT29 colon it was 4.52% (active); with SNB-75 CNS, 56.4%. The growth with SNB-19 CNS was 50.1%; in the assay on U251 CNS, 33.3%; with PC-3 prostate, 26.7%; in the assay on SK-MEL-5 melanoma it was 39.2%; in the assay on UACC-62 melanoma, 54.8%; with SK-MEL-28 melanoma, 54.6%. Moreover, the growth with SK-MEL-2 melanoma is 56.3%.
On to `Cn1c(SCC(=O)Nc2ccc(-c3nc4ccc([N+](=O)[O-])cc4[nH]3)cc2)nc2ccccc2c1=O`, for which the growth in the assay on K-562 leukemia is 93.6%; in the assay with MALME-3M melanoma, 87.3%; in the assay on MDA-MB-231 breast it was 78.5%; in the assay on RXF 393 renal, 73.1%; in the assay on SF-268 CNS, 83.3%; in the assay on SF-295 CNS, 77.1%. The growth in the assay with SF-539 CNS is 78.1%; in the assay with UACC-257 melanoma, 87.3%; in the assay with M14 melanoma, 96.3%; in the assay with HCT-15 colon it was 78.2%; in the assay on HT29 colon, 89.7%; in the assay with SNB-75 CNS it was 93.2%. Besides, the growth in the assay on SNB-19 CNS was 85.8%; in the assay on U251 CNS, 92%; in the assay with PC-3 prostate it was 68.7%; with SK-MEL-5 melanoma, 84.8%; with UACC-62 melanoma, 75%; in the assay on SK-MEL-28 melanoma, 79.4%. The growth in the assay on SK-MEL-2 melanoma is 90.7%.
As for `CC(=O)Nc1cc(F)cc(-c2ccc3[nH]cc(-c4ccccc4)c3n2)c1`, the growth in the assay on K-562 leukemia was 0.935% (active); in the assay on MALME-3M melanoma it was -14.3% (active); with MDA-MB-231 breast, -3.42% (active); in the assay on RXF 393 renal, -11.8% (active); with SF-268 CNS, 41.3%; with SF-295 CNS it was -42.9% (active). Besides, the growth is -28.5% (active) in the assay on SF-539 CNS; -29.3% (active) with UACC-257 melanoma; -14.8% (active) in the assay with M14 melanoma; -60.8% (active) in the assay on HCT-15 colon; -49.6% (active) in the assay on HT29 colon; 111% in the assay with SNB-75 CNS. Besides, the growth with SNB-19 CNS is 12.9%; with U251 CNS, -2.16% (active); with PC-3 prostate it was 20%; with SK-MEL-5 melanoma, 49%; with UACC-62 melanoma it was -1.28% (active); with SK-MEL-28 melanoma it was -67.5% (active). For the same compound, the growth in the assay on SK-MEL-2 melanoma is -17.5% (active).
In the case of `CC(O)C(NC(=O)C1CCCN1C(=O)CNC(=O)C1CC(=O)NCC(=O)NC(Cc2c[nH]c3ccccc23)C(=O)NC(Cc2ccc(O)cc2)C(=O)NCC(=O)NC(CO)C(=O)NC(CCC(N)=O)C(=O)NC(Cc2c[nH]c3ccccc23)C(=O)N1)C(=O)NCC(=O)NC(CCC(N)=O)C(=O)NC(CCCNC(=N)N)C(=O)NC(CC(=O)O)C(=O)O` (stereo unspecified), the growth in the assay on K-562 leukemia was 94.9%; in the assay on MALME-3M melanoma, 95.5%; in the assay with MDA-MB-231 breast it was 98.6%; in the assay with RXF 393 renal, 116%; in the assay with SF-268 CNS, 103%; in the assay on SF-295 CNS, 102%. Moreover, the growth in the assay with SF-539 CNS is 96%; with UACC-257 melanoma, 102%; in the assay on M14 melanoma it was 91.1%; with HCT-15 colon, 99.5%; in the assay on HT29 colon, 106%; in the assay on SNB-75 CNS, 92.4%. The growth with SNB-19 CNS was 96.6%; in the assay on U251 CNS, 106%; in the assay with PC-3 prostate, 76.7%; in the assay on SK-MEL-5 melanoma it was 101%; with UACC-62 melanoma, 94.9%; in the assay on SK-MEL-28 melanoma it was 99.6%. For the same compound, the growth in the assay on SK-MEL-2 melanoma is 116%.
Regarding `COc1cc(/C=C/C(=O)c2ccc(F)cc2)ccc1Oc1nc(NCCO)nc(N2CCOCC2)n1`, the growth with K-562 leukemia is 6.99% (active); with MALME-3M melanoma it was 78.8%; in the assay with MDA-MB-231 breast it was 86.7%; in the assay with RXF 393 renal, 108%; in the assay on SF-268 CNS, 81%; with SF-295 CNS, 93.2%. Also, the growth in the assay on SF-539 CNS was 88.2%; in the assay on UACC-257 melanoma, 98.3%; in the assay with M14 melanoma, 84%; in the assay on HCT-15 colon it was 39.2%; in the assay with HT29 colon, 53.5%; with SNB-75 CNS, 92.2%. Moreover, the growth is 69.4% in the assay with SNB-19 CNS; 44.1% in the assay on U251 CNS; 70.8% in the assay with PC-3 prostate; 82.1% with SK-MEL-5 melanoma; 57.2% in the assay on UACC-62 melanoma; 93.9% in the assay on SK-MEL-2 melanoma.
Consider `N#Cc1ccc(C(=O)CSc2nc(Nc3ccc(S(N)(=O)=O)cc3)c3ccccc3n2)cc1`, for which the growth was 105% in the assay with K-562 leukemia; 106% in the assay on MALME-3M melanoma; 105% with MDA-MB-231 breast; 109% with RXF 393 renal; 109% in the assay on SF-268 CNS; 102% in the assay on SF-295 CNS. The growth in the assay with SF-539 CNS is 102%; in the assay with UACC-257 melanoma, 101%; in the assay on M14 melanoma it was 103%; in the assay on HCT-15 colon, 100%; in the assay on HT29 colon, 112%; with SNB-75 CNS it was 107%. The growth in the assay with SNB-19 CNS is 100%; with U251 CNS, 114%; in the assay with PC-3 prostate it was 89.4%; in the assay with SK-MEL-5 melanoma, 102%; with UACC-62 melanoma it was 99.4%; in the assay with SK-MEL-28 melanoma, 109%. Besides, in the assay with SK-MEL-2 melanoma, the growth is 118%.
Consider `Cn1ccnc1C(=O)/C=C/c1ccc(NC(=O)Nc2ccc(Cl)cc2)cc1`, for which the growth in the assay on K-562 leukemia is 47.6%; in the assay with MALME-3M melanoma, 84.2%; in the assay on MDA-MB-231 breast, 73.4%; in the assay on RXF 393 renal, 70.1%; with SF-268 CNS, 81.8%; with SF-295 CNS it was 85.9%. Besides, the growth in the assay on SF-539 CNS was 83.1%; in the assay on UACC-257 melanoma it was 100%; with M14 melanoma, 84.4%; in the assay on HCT-15 colon it was 47.1%; with HT29 colon, 93.6%; in the assay with SNB-75 CNS it was 74.4%. Besides, the growth is 78.9% with SNB-19 CNS; 62.6% in the assay with U251 CNS; 78.8% with PC-3 prostate; 91.2% in the assay with SK-MEL-5 melanoma; 92.2% with UACC-62 melanoma; 89.9% in the assay on SK-MEL-28 melanoma. The growth in the assay on SK-MEL-2 melanoma is 110%.
